In the library only some 18% were active in any assay of this set; here they are far more common.
VP16 counter – VP16 counterscreen qHTS for inhibitors of ROR gamma transcriptional activity | hit rate 3.5% among 310,000 | AID 2546, 2010 | Potency, µM (series often up to 53.6 µM), usual class: inhibitors | Drosophila S2 Gal4-VP16 UAS-luciferase, luminescence, 20 h;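 further: Gal4-VP16 expression switched on by copper sulfate through the metallothionein promoter; nearly all actives have a fitted effect of over 50% in size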
DT40 TDP1 CPT – qHTS for Inhibitors of human tyrosyl-DNA phosphodiesterase 1 (TDP1): qHTS in cells in presence of CPT. AID 686979, 2013. chicken DT40 Tdp1-/-;hTDP1 cells + 20 nM CPT, ATP luminescence, 48 h. Potency, µM (doses to about 46.2 µM), hits mostly inhibitors. hit rate 12% among 420,000; further: nearly all actives have a fitted effect of over 55% in size
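Cell growth measured by CellTiter-Glo luminescence after a minimum 48 h, 37 C compound exposure with 20 nM CPT in Tdp1-knockout DT40 cells stably expressing hTDP1, seeded 400/well; qHTS titration format.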
RORg inh – qHTS for inhibitors of ROR gamma transcriptional activity. Nuclear receptor ROR-gamma (Mus musculus), P51450. Drosophila S2 Gal4-RORgamma UAS-luciferase reporter, 20 h. Potency, µM (doses to about 53.6 µM), actives largely listed as inhibitors. hit rate 5.4% among 310,000; further: nearly all actives have a fitted effect of over 60% in size
Target sequence (P51450 whole entry, looked up, the tested form may be a part): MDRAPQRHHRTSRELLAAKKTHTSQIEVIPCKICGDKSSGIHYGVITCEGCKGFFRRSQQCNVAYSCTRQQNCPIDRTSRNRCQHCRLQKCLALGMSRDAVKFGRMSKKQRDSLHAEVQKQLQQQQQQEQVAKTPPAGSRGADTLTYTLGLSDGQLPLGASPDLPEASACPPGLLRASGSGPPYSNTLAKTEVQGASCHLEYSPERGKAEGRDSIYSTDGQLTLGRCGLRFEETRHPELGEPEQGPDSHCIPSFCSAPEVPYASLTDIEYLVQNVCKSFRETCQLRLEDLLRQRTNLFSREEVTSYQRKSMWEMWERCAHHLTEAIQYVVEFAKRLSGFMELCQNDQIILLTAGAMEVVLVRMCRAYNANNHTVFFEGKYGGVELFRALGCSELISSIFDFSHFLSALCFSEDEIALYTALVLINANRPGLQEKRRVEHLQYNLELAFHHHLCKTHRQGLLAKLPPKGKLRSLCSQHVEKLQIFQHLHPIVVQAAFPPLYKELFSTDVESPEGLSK
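Schneider cells (Drosophila), stable Gal4 DBD–ROR gamma + UAS-luc; 1 hr cmpd preincubation; Cu2+ induction 700 uM final; 20 hr ambient; luminescence.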
TDP1 cell noCPT – qHTS for Inhibitors of human tyrosyl-DNA phosphodiesterase 1 (TDP1): qHTS in cells in absence of CPT; DT40 Tdp1-/- hTDP1 cells, no CPT, ATP luminescence, 48 h; Potency, µM (top dose mostly 46.2 µM), most hits filed as inhibitors; hit rate 15% among 420,000; AID 686978, 2013; further: nearly all actives have a fitted effect of over 55% in size
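Chicken DT40 Tdp1-/- cells complemented with human TDP1, screened without camptothecin (DMSO vehicle only), 400 cells/well. Compounds pin-transferred, cells incubated at 37 °C for at least 48 hr. Growth read as ATP-dependent luminescence (CellTiter-Glo, 30 min at RT).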
IL-1B inflam inh – qHTS for Inhibitors of Inflammasome Signaling: IL-1-beta AlphaLISA Primary Screen | THP-1 LPS/ATP IL-1B secretion, AlphaLISA, 16 h; active compounds read low | activity change, % at 57.5 µM | hit rate 4.7% among 360,000; in the data active means activity change below about -50%; inconclusive means mostly about -30% to -49%
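Secreted IL-1B measured by AlphaLISA bead assay after 16 h compound exposure of THP-1 cells; compounds (final up to 57.5 uM) added 1 h before LPS (250 ng/mL) and ATP (1.25 mM) stimulation; lower signal means less secretion.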
LDHA block – qHTS assay for inhibitors of human lactate dehydrogenase; L-lactate dehydrogenase A chain (Homo sapiens), P00338; purified LDHA, NADH/diaphorase-resazurin fluorescence; active compounds read low; activity change, % (values are at about 110 or 230 µM); hit rate 0.15% among 480,000; AID 1347041, 2019; in the data active means activity change below about -30%; inconclusive means mostly about -25% to -30%
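Human LDH5 (2 nM) was incubated with 0.06 mM NADH and 0.2 mM pyruvate for 5 min at room temperature in Tris pH 7.4. Remaining NADH was coupled through diaphorase/resazurin, and resorufin fluorescence was read at 0 and 20 min.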
Numbers stand for hits; i = inactive; ? = inconclusive; nt = no result given; [ ] = remark or other dose. Unless noted, the call rests on the fitted dose curve; in most records, active means well fitted curve in the direction sought with a large enough effect; inconclusive means small, poorly fitted or top-dose-only effect, or another doubt; inactive means no such curve, though single readings can be large; an effect the other way counts as inactive or inconclusive.

SMILES	VP16 counter	DT40 TDP1 CPT	RORg inh	TDP1 cell noCPT	IL-1B inflam inh	LDHA block
CCN1CCN(C(=O)c2ccc(Cn3c(=O)[nH]c4cc(OC)c(OC)cc4c3=O)cc2)CC1	i	i	i	i	i	i
CCOC(=O)c1c(CSc2ccccc2)n(C)c2cc(Br)c(OCC(O)CNC3CCCCC3)cc12 (stereo unspecified)	nt	nt	nt	nt	nt	i
COc1ccc(NC2(c3nnnn3-c3ccc(C(C)C)cc3)CCCC2)cc1	nt	nt	nt	nt	nt	i
Cc1cc(=O)oc2cc(OCC(=O)NCC3(N4CCN(C)CC4)CCCCC3)ccc12	nt	nt	nt	nt	nt	i
Cc1nn(C)cc1CN(C)C(=O)c1nn2c(c1Br)NC(c1cccs1)CC2C(F)(F)F (stereo unspecified)	i	?	?	14.6µM	i	i
CC(C)C(=O)Nc1ccc2c(C(C(=O)O)N3CCN(C=O)CC3)c[nH]c2c1 (stereo unspecified)	nt	nt	nt	nt	nt	i
CC(C)(C)c1ccc(SCC(=O)NC(C)(C#N)C2CC2)cc1 (stereo unspecified)	nt	nt	nt	nt	nt	i
CC(=O)c1sc(NC(=O)c2cc3c(C)nn(-c4ccccc4)c3s2)nc1C	i	i	i	i	i	i
O=C(c1ccc([N+](=O)[O-])o1)N1CCN(c2nc3c(Cl)cccc3s2)CC1	nt	20.6µM	nt	13µM	-79.3	i
Cc1ccc(CNC(=O)C2(CC(=O)NC(C)C)CCCC2)cc1	nt	nt	nt	nt	nt	i
O=C(Cn1cnc2c(nnn2Cc2ccc(Cl)cc2)c1=O)N1CCN(c2ccccc2)CC1	i	18µM	i	21µM	i	i
O=C1c2cccc3cccc(c23)C(=O)N1/N=C/c1ccc(O)cc1O	i	i	i	i	i	i
Cc1ccc(C)c(N2CCN(C(=O)C(C)n3c(C)c4cnn(-c5ccccc5)c(=O)c4c3C)CC2)c1 (stereo unspecified)	nt	20.6µM	nt	16.4µM	nt	i
c1ccc2c(NC(C3CC3)C3CC3)nc(-c3ccncc3)nc2c1	nt	nt	nt	nt	nt	i
CN(Cc1ccccc1)C(=O)c1ccc2c(c1)CCCN2S(C)(=O)=O	nt	nt	nt	nt	nt	i
CN(Cc1ccccc1)C(=O)COC(=O)c1ccc(=O)n(Cc2ccccc2)n1	nt	i	nt	i	i	i
O=C(C(Cc1ccccc1)n1cccc1)N1CCc2ccccc21 (stereo unspecified)	?	?	?	?	i	i
COCc1nnc(NC(=O)c2ccc(S(=O)(=O)N(C)Cc3ccccc3)cc2)o1	2.2µM	?	0.79µM	?	i	i
CSc1cccc(NC(=S)N(Cc2ccc(C)cc2)Cc2cccnc2)c1	?	?	5.01µM	20.6µM	i	i
O=C(c1ccccc1)c1ccc2nc(N3CCN(c4ccccc4)CC3)c3nncn3c2c1	nt	4.61µM	nt	6.51µM	nt	i
Cc1ccc(-c2nc3ncccc3o2)cc1NC(=O)CC12CC3CC(CC(C3)C1)C2	nt	nt	nt	nt	nt	i
COc1ccc(Cl)cc1NC(=O)COc1ccccc1Br	nt	nt	nt	nt	nt	i
Cc1nc(SCc2noc(-c3ccccc3O)n2)n(C2CC2)c1C	nt	nt	nt	nt	nt	i
CCCCN(CCCC)C(=O)CSc1nnc(-c2cc(OC)c(OC)c(OC)c2)o1	i[0.365 µM]	18µM	i	14µM	-54	i
Cc1ccccc1-c1cc2nc(NCc3ccc(N(C)C)cc3)n(C)c(=O)c2s1	nt	?	nt	16.4µM	i	i
SMILES	VP16 counter	DT40 TDP1 CPT	RORg inh	TDP1 cell noCPT	IL-1B inflam inh	LDHA block
COc1ccc(-c2ccc(=O)n(CC(=O)N3CCC(Cc4ccccc4)CC3)n2)cc1	nt	nt	nt	nt	nt	i
COc1ccc(/C=C/c2nc(C#N)c(NCCCn3ccnc3)o2)cc1OC	nt	nt	nt	nt	nt	i
CN1CCc2c(sc(N)c2C(=O)c2ccc(Cl)cc2)C1	?	?	i	?	i	i
Cc1c(-c2ccccc2)oc2c(C(=O)N3CCCN(CC(=O)NC(C)(C)C)CC3)cccc2c1=O	nt	nt	nt	nt	nt	i
N#Cc1ccc(S(=O)(=O)N2CCCCC2c2cc(C(=O)Nc3cccc4c3CCCC4)no2)cc1 (stereo unspecified)	nt	?	nt	?	i	i
COc1ccc(/C=N/Nc2cc(C)nc(NS(=O)(=O)c3ccc(C)cc3)n2)cc1	i	?	i	?	i	i
COc1ccccc1/C=C1\C(=O)Nc2ccccc21	?	?	i	21µM	i	i
C=CC[C@@H](Cc1ccc(F)cc1)C(=O)OC[C@H]1CCCN1C(=O)[C@H](CC=C)CC(=O)N[C@H](CO)Cc1ccccc1	nt	20.6µM	nt	?	i	i
Cc1ccc(Nc2c(-c3ccsc3)nc3cccc(C)n23)cc1	nt	16.4µM	nt	?	nt	i
O=C(NCCCN1CCN(c2ccccc2F)CC1)c1sc2ncccc2c1-n1cccc1	nt	?	nt	21µM	nt	i
Cn1c(=O)c2c(-c3ccc(Cl)cc3)n(CCc3ccccc3)cc2n(C)c1=O	nt	?	nt	23µM	nt	i
Cc1[nH]c(=O)[nH]c(=S)c1C#N	nt	nt	nt	nt	nt	i
Cc1cc(NC(=O)c2cccc3c2C(=O)N(C2CCCCC2)C3)ccc1Br	?	i	i	i	i	i
CCCn1nnc(NC(=O)c2ccc(Br)cc2)n1	i	i	i	i	i	i
Cc1ccc(C)c(Cn2c3ccccc3c3cnn(CC(=O)NC4CCC(C)CC4)c(=O)c32)c1 (stereo unspecified)	nt	10µM	nt	13µM	nt	i
Cc1ccccc1OCC(=O)N1N=C(C(F)(F)F)CC1(O)C(C)(C)C (stereo unspecified)	?	?	?	16µM	i	i
CCn1c2ccc(C)cc2c2n[nH]c(=S)nc21	3.2µM	i	i[1.91 µM]	?	i	i
Cc1ccc(NC(=O)c2c(C)oc3ncn(CC(C)C)c(=O)c23)nc1	nt	13µM	nt	9.2µM	nt	i
CCN(Cc1ccc(Cl)s1)C(=O)CCc1cccs1	nt	nt	nt	nt	nt	i
NCCN(Cc1ccc(Cl)c(Cl)c1)c1ccc(Br)cn1	nt	4µM	nt	4µM	nt	i
Cc1ccsc1/C=C(/C#N)C(=O)NCc1ccccc1	i	i	i	i	i	i
Cc1ccc(NC(=S)Nc2ccc3[nH]c(=O)[nH]c3c2)cc1	i	?	10µM	?	?	i
O=C(NC(=S)N1CCc2ccccc21)c1ccc(Br)o1	0.316µM	2.91µM	0.251µM	5.17µM	i	i
CN(C)c1ccc(CN(CC2CCCO2)C(=O)COc2ccccc2Cl)cc1 (stereo unspecified)	nt	?	nt	18µM	nt	i
CC(=O)c1cccc(NC(=S)NC(=O)Cc2ccccc2)c1	5µM	i	1.4µM	i	i	i
SMILES	VP16 counter	DT40 TDP1 CPT	RORg inh	TDP1 cell noCPT	IL-1B inflam inh	LDHA block
COc1ccc(C(C(=O)NC2CCCCC2)N(Cc2ccco2)C(=O)c2snc(C(N)=O)c2N)cc1 (stereo unspecified)	i	?	i	?	-68	i
NNC1CCCC1O (stereo unspecified)	nt	nt	nt	nt	nt	i
CC(/C=C/c1ccccc1F)=N\NC(=O)c1cccc(F)c1	5µM	?	0.89µM	18µM	i	i
CCOC(=O)c1cnc2c(CC)cccc2c1NCCN1CCOCC1	i	?	i	23.1µM	?	i
CCCCCCn1c(COc2ccccc2F)nnc1SCC(=O)N1c2ccccc2NC(=O)C1(C)C	?	23µM	?	16µM	-57	i
Cn1c(=O)c2[nH]c(N3CCN(C(=O)C4CCCCC4)CC3)nc2n(C)c1=O	nt	nt	nt	nt	nt	i
